Results from PubChem BioAssay AID1159580 (chemical genetic matrix, 2015).
About 2,000 (36%) of roughly 5,500 compounds were called active. Roughly 18% stayed inconclusive and do not appear here. Rule as the data show it: active = normalized growth mostly below about 0.91 (no sharp cut-off); inconclusive = no clear call, values can overlap the other calls; inactive = mostly above about 0.92. This is one part of the list.

Experiment: chemical genetic growth profiling, strain panel (AID 1159580);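 also: tested at 20 µM; growth read once vehicle control cultures reached saturation at 30 °C; 1 = growth at the plate median or of vehicle wells; lower values mean less growth of the strain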
Conditions: growth OD

Measured: normalized growth

Cc1cc(C(C)(C)C)c(O)c(C(C)(C)C)c1
active: S. cerevisiae deletion strains, locus YLR113W, strain HOG1, hits give low values 0.85 | S. cerevisiae deletion strains, locus YLR221C, strain rsa3, hits give low values 0.853 | S. cerevisiae deletion strains, locus YNL233W, strain BNI4, hits give low values 0.844 | S. cerevisiae deletion strains, locus YOL012C, strain htz1 2.14 [resistant]
inactive: S. cerevisiae deletion strains, locus YJR075W, strain HOC1, hits give low values 0.929 | S. cerevisiae deletion strains, locus YKL009W, strain mrt4, hits give low values 1 | S. cerevisiae deletion strains, locus YKL068W, hits give low values 0.978 | S. cerevisiae deletion strains, locus YKL085W, strain MDH1 (second series), hits give low values 1 | S. cerevisiae deletion strains, locus YKL085W, strain MDH1, hits give low values 1 | S. cerevisiae deletion strains, locus YKL160W, strain elf1, hits give low values 1 | S. cerevisiae deletion strains, locus YKL190W, strain CNB1, hits give low values 0.96 | S. cerevisiae deletion strains, locus YKR001C, strain vps1, hits give low values 0.927 | S. cerevisiae deletion strains, locus YKR026C, strain gcn3, hits give low values 0.978 | S. cerevisiae deletion strains, locus YKR091W, strain srl3, hits give low values 0.986 | S. cerevisiae deletion strains, locus YLL001W, strain dnm1, hits give low values 0.99 | S. cerevisiae deletion strains, locus YLL026W, hits give low values 0.954 | S. cerevisiae deletion strains, locus YLL041C, strain sdh2, hits give low values 0.978 | S. cerevisiae deletion strains, locus YLR027C, strain aat2, hits give low values 0.932 | S. cerevisiae deletion strains, locus YLR039C, strain RIC1, hits give low values 0.861 | S. cerevisiae deletion strains, locus YLR058C, strain SHM2, hits give low values 0.964 | S. cerevisiae deletion strains, locus YLR102C, strain apc9, hits give low values 0.989 | S. cerevisiae deletion strains, locus YLR258W, strain gsy2, hits give low values 0.997 | S. cerevisiae deletion strains, locus YLR262C, strain YPT6 (second series), hits give low values 0.956 | S. cerevisiae deletion strains, locus YLR262C, strain YPT6, hits give low values 0.85 | S. cerevisiae deletion strains, locus YLR268W, strain sec22, hits give low values 0.944 | S. cerevisiae deletion strains, locus YLR320W, strain mms22, hits give low values 0.904 | S. cerevisiae deletion strains, locus YLR330W, strain CHS5, hits give low values 0.99 | S. cerevisiae deletion strains, locus YLR342W, strain FKS1 (second series), hits give low values 1.09 | S. cerevisiae deletion strains, locus YLR342W, strain FKS1, hits give low values 0.975 | S. cerevisiae deletion strains, locus YLR357W, strain rsc2, hits give low values 0.966 | S. cerevisiae deletion strains, locus YLR370C, strain arc18, hits give low values 0.986 | S. cerevisiae deletion strains, locus YLR371W, strain rom2, hits give low values 1.01 | S. cerevisiae deletion strains, locus YLR384C, strain iki3, hits give low values 0.971 | S. cerevisiae deletion strains, locus YLR418C, strain cdc73, hits give low values 0.855 | S. cerevisiae deletion strains, locus YML016C, strain PPZ1, hits give low values 0.997 | S. cerevisiae deletion strains, locus YML032C, strain rad52, hits give low values 0.973 | S. cerevisiae deletion strains, locus YML120C, strain ndi1, hits give low values 0.938 | S. cerevisiae deletion strains, locus YML124C, strain tub3, hits give low values 0.995 | S. cerevisiae deletion strains, locus YMR058W, strain fet3, hits give low values 0.968 | S. cerevisiae deletion strains, locus YMR078C, strain ctf18, hits give low values 0.995 | S. cerevisiae deletion strains, locus YMR125W, strain sto1, hits give low values 0.989 | S. cerevisiae deletion strains, locus YMR129W, hits give low values 1 | S. cerevisiae deletion strains, locus YMR205C, strain PFK2, hits give low values 0.998 | S. cerevisiae deletion strains, locus YMR223W, strain ubp8, hits give low values 0.958 | S. cerevisiae deletion strains, locus YMR231W, strain pep5, hits give low values 0.989 | S. cerevisiae deletion strains, locus YMR263W, strain SAP30, hits give low values 0.898 | S. cerevisiae deletion strains, locus YMR307W, strain GAS1, hits give low values 0.901 | S. cerevisiae deletion strains, locus YNL067W, strain RPL9B, hits give low values 0.926 | S. cerevisiae deletion strains, locus YNL071W, strain lat1, hits give low values 0.997 | S. cerevisiae deletion strains, locus YNL128W, strain TEP1, hits give low values 0.874 | S. cerevisiae deletion strains, locus YNL153C, strain GIM3, hits give low values 0.917 | S. cerevisiae deletion strains, locus YNL183C, strain NPR1, hits give low values 0.938 | S. cerevisiae deletion strains, locus YNL209W, strain ssb2, hits give low values 0.993 | S. cerevisiae deletion strains, locus YNL248C, strain rpa49, hits give low values 0.904 | S. cerevisiae deletion strains, locus YNL250W, strain rad50, hits give low values 0.993 | S. cerevisiae deletion strains, locus YNL271C, strain bni1, hits give low values 1 | S. cerevisiae deletion strains, locus YNL298W, strain CLA4, hits give low values 0.962 | S. cerevisiae deletion strains, locus YNL307C, strain MCK1, hits give low values 0.98 | S. cerevisiae deletion strains, locus YNL322C, strain KRE1 (second series), hits give low values 1.01 | S. cerevisiae deletion strains, locus YNL322C, strain KRE1, hits give low values 0.975 | S. cerevisiae deletion strains, locus YNR049C, strain mso1, hits give low values 0.982 | S. cerevisiae deletion strains, locus YNR052C, strain pop2, hits give low values 1 | S. cerevisiae deletion strains, locus YOL006C, strain TOP1, hits give low values 0.888 | S. cerevisiae deletion strains, locus YOL147C, strain pex11, hits give low values 0.996 | S. cerevisiae deletion strains, locus YOR001W, strain rrp6, hits give low values 0.916 | S. cerevisiae deletion strains, locus YOR061W, strain CKA2, hits give low values 0.966 | S. cerevisiae deletion strains, locus YOR069W, strain VPS5, hits give low values 0.997 | S. cerevisiae deletion strains, locus YOR070C, strain gyp1, hits give low values 0.957 | S. cerevisiae deletion strains, locus YOR080W, strain dia2, hits give low values 0.99 | S. cerevisiae deletion strains, locus YOR083W, strain WHI5, hits give low values 0.986 | S. cerevisiae deletion strains, locus YOR106W, strain vam3, hits give low values 0.966 | S. cerevisiae deletion strains, locus YOR136W, strain idh2, hits give low values 0.974 | S. cerevisiae deletion strains, locus YOR144C, strain elg1, hits give low values 0.987 | S. cerevisiae deletion strains, locus YOR184W, strain ser1, hits give low values 1.01 | S. cerevisiae deletion strains, locus YOR231W, strain MKK1, hits give low values 0.916 | S. cerevisiae deletion strains, locus YOR265W, strain rbl2, hits give low values 0.992 | S. cerevisiae deletion strains, locus YOR270C, strain vph1, hits give low values 0.84 | S. cerevisiae deletion strains, locus YOR290C, strain snf2, hits give low values 0.954 | S. cerevisiae deletion strains, locus YOR316C, strain cot1, hits give low values 0.992 | S. cerevisiae deletion strains, locus YPL051W, strain arl3, hits give low values 0.954 | S. cerevisiae deletion strains, locus YPL055C, strain LGE1, hits give low values 0.798 | S. cerevisiae deletion strains, locus YPL078C, strain atp4, hits give low values 0.99 | S. cerevisiae deletion strains, locus YPL106C, strain sse1, hits give low values 0.917 | S. cerevisiae deletion strains, locus YPL240C, strain hsp82, hits give low values 0.985 | S. cerevisiae deletion strains, locus YPL241C, strain CIN2, hits give low values 0.98 | S. cerevisiae deletion strains, locus YPL256C, strain CLN2, hits give low values 0.922 | S. cerevisiae deletion strains, locus YPR119W, strain clb2, hits give low values 0.995 | S. cerevisiae deletion strains, locus YPR141C, strain kar3, hits give low values 0.97 | S. cerevisiae deletion strains, locus YPR163C, strain tif3, hits give low values 0.981 | S. cerevisiae deletion strains, locus YPR167C, strain met16, hits give low values 0.985 | S. cerevisiae deletion strains, strain wtn01, hits give low values 0.938 | S. cerevisiae strains, strain wild type, hits give low values 0.933
